Laboratory results: PubChem BioAssay AID2314 (National Center for Advancing Translational Sciences (NCATS), 2010)
The campaign covered roughly 300,000 compounds. About 37,000 (12%) were called active. Shown is part of a subset that was picked to be rich in actives. Values without a mark were called inactive. Rule as the data show it: active = max response mostly above about 13% (no sharp cut-off); inactive = mostly below about 14%.

Experiment: Cycloheximide Counterscreen for Small Molecule Inhibitors of Shiga Toxin; also: read at 38.3 µM for the half of the compounds with a filed dose; 0% is about no effect
Conditions: cell reporter, cycloheximide protein synthesis inhibition counterscreen; hits give high values

Structure (SMILES)	max response
COc1ccc(C(=O)NC2CCN(C(=O)Nc3ccc(F)cc3)CC2)cc1	-4.59%
COc1ccc(-c2c3c(=O)n(C)c(=O)n(C)c3cn2-c2cccc(OC)c2)cc1	0.846%
CCS(=O)(=O)Nc1ccc(C2=NN(C(C)=O)C(c3cccs3)C2)cc1 (stereo not drawn)	16%
COc1ccc(C(=O)NC2CC(C)(C)Cc3c2cnn3-c2ccccc2C)o1 (stereo not drawn)	-0.937%
COc1ccc(N2CCN(S(=O)(=O)CCNC(=O)C34CC5CC(CC(C5)C3)C4)CC2)cc1	-6.7%
COC(=O)[C@H](Cc1ccccc1)NC(=O)[C@@H]1C[C@H]1[C@@H](NC(=O)OCc1ccccc1)c1ccccc1	-3.05%
CCOC(=O)CSc1nnc(CNc2nc(-c3ccccc3)cs2)n1C	-0.673%
O=C(NCCCn1ccnc1)c1cc(Br)c(Br)s1	-0.73%
CCOc1ccc(OCC)c(-c2c(=O)n(OCc3ccc(Cl)cc3)c3ccccc3[n+]2[O-])c1	-2.89%
COCCNC(=O)c1ccc2nc(Cc3ccc(OC)c(OC)c3)oc2c1	32% (active)
Cc1cc(=O)oc2c3c(cc(OCC(=O)N[C@H](C(=O)O)c4ccccc4)c12)OC(C)(C)CC3	-1.78%
CC(C)(C)NC(=O)C(c1ccc(Cl)cc1)N(CCO)C(=O)c1snc(C(N)=O)c1N (stereo not drawn)	-3.49%
CCCn1c(=N)n(CC(=O)c2ccc(Cl)c(Cl)c2)c2ccccc21	-0.499%
CCc1cc(=O)oc2cc(C)cc(OCC(=O)N3CCC[C@@H]3C(=O)O)c12	-2.38%
COc1ccc(/C=C/C(=O)c2ccc(NS(=O)(=O)c3ccc(C)cc3)cc2)cc1O	-1.98%
CC(Oc1cc2oc(=O)c3c(c2cc1Cl)CCCC3)C(=O)NCc1ccncc1 (stereo not drawn)	-1.94%
COC(=O)CNC(=O)c1cc(-c2ccncc2)nc2ccccc12	7.25%
CCOC(=O)C1C/C(=C\C(C)=O)c2cccc(C(F)(F)F)c2O1 (stereo not drawn)	-2.62%
CCOC(=O)C1(CCOc2ccccc2)CCN(Cc2cc(OC)c(O)cc2Cl)CC1	-2.51%
C=CCNc1cnn(-c2ccc(C)cc2)c(=O)c1Cl	66.7% (active)
COC(=O)c1sccc1NN1C(=O)c2ccccc2C1=O	28.6% (active)
CC(=O)c1ccc2c(ccc3ccccc32)c1	67.2% (active)
COc1ccc(/C=N\NC(=O)c2sc(N)nc2C)cc1OC	16.4% (active)
CCc1ccc(-c2cc(C(=O)NCc3ccco3)c3ccccc3n2)s1	14.1%

Structure (SMILES)	max response
CCCCC(CC)CNC(=O)C(=O)C1C(=O)Nc2ccccc21 (stereo not drawn)	15.4%
CN1CCN(C(=O)/C(=C\c2cccs2)NC(=O)c2cccs2)CC1	8.48%
Cc1cc(C(=O)N/N=C/c2ccc(O)c([N+](=O)[O-])c2)c(C)n1-c1ccc(F)cc1	24.9% (active)
O=C(N/C(=C\c1ccc([N+](=O)[O-])cc1)C(=O)N1CCOCC1)c1cccc(Br)c1	0.841%
COc1ccc(NC(=O)Cn2ncn3c(cc4ccccc43)c2=O)c(OC)c1OC	12.5%
O=C(C1CCN(Cc2ccc(Cl)cc2)CC1)N1CCN(Cc2ccc3c(c2)OCO3)CC1	-1.07%
Cn1c(=O)c2cn(-c3cccc4ccccc34)cc2n(C)c1=O	18.7%
O=C(O)CSc1nnc(-c2ccc3c(c2)OCO3)n1-c1ccccc1	12.9%
CC1(C)OC(=O)N2CCc3ccccc3C21C (stereo not drawn)	-1.95%
CCCC(=O)Nc1ccc(C(=O)N/N=C/c2ccc[nH]2)cc1	7.57%
COc1ccc(NC(=O)CN2C(=O)COc3ccc(S(=O)(=O)N4CCOCC4)cc32)c(OC)c1	-3.45%
Cn1ccc(=Nc2ccc(NC(=O)c3ccc(N=c4ccn(C)c5ccc([N+](=O)[O-])cc45)cc3)cc2)cc1	-1.72%
O=C(CN1CCN(c2ccc(O)cc2)CC1)Nc1ccc(-c2ccccc2)cc1	-0.918%
CC(C)OCCCNC(=O)CN1C(=O)/C(=C/c2ccccc2F)Oc2ccccc21	-1.24%
CC(=O)c1ccccc1OCc1ccc(C(=O)c2ccccc2)cc1	2.75%
Cc1ccc(CNC(=O)Cn2c(=O)c3sccc3n(Cc3cccc([N+](=O)[O-])c3)c2=O)cc1	3.82%
Cn1c(C(=O)OC(C(=O)NC2CCCCC2)c2ccccn2)cc2sccc21 (stereo not drawn)	-2.24%
Cc1ccc(N2C(=O)CC(NCc3ccc4c(c3)OCO4)C2=O)cc1Cl (stereo not drawn)	24% (active)
O=C(Nc1ccc2nccnc2c1)c1ccco1	36.2% (active)
O=C(CCN1C(=O)c2ccncc2C1=O)Nc1ccc2c(c1)OCCO2	1.67%
O=C(CN1CCN(c2ccc(O)cc2)CC1)NC1CCCc2ccccc21 (stereo not drawn)	-4.39%
CCc1ccc(C2C(C#N)=C(N)N(N3CCOCC3)C3=C2C(=O)CC(C)(C)C3)s1 (stereo not drawn)	-4.64%
COCCNc1nc(N)c([N+](=O)[O-])c(N2CCCCCC2)n1	3.03%
O=C(CNC(=O)c1ccc(F)cc1)c1ccccc1	30% (active)

Structure (SMILES)	max response
Cc1cc2oc(C(=O)Nc3c(C)n(C)n(-c4ccccc4)c3=O)c(C)c2cc1Cl	-5.74%
O=C(Nc1cccc(NC(=O)c2ccccc2[N+](=O)[O-])c1)c1ccccc1Cl	-2.59%
CC(C)Oc1ccccc1C(=O)NC(CO)C(=O)O (stereo not drawn)	5.75%
COc1ccc(Cl)cc1C(=O)Nc1ccc(N(C)C(C)=O)cc1	34.7% (active)
FC(F)(F)c1cccc(-c2cc3ccccc3nc2N2CCCC2)c1	3.78%
COc1cccc(CNS(=O)(=O)c2ccc3c(c2)CC(C)N3C(C)=O)c1 (stereo not drawn)	4.58%
CC(C)c1ccc(NC(=O)C2CCCN(S(=O)(=O)c3cccnc3)C2)cc1 (stereo not drawn)	5.83%
CC(C)/C=N/NC(=O)c1cc(Br)ccc1O	9.21%
CCn1c(=S)sc2c(=O)n(CC(=O)Nc3cccc(Br)c3)c(C)nc21	-2.2%
CC1C/C(=N/NC(=O)c2cccs2)CC(C)(C)C1 (stereo not drawn)	32.2% (active)
O=S(=O)(c1cccs1)N1CCc2ccccc2C1	-2.33%
COC(=O)c1c(-c2ccc(C)cc2)csc1N	9.52%
O=C(CN1CCOC1=O)N1CCCC(Nc2ccc(F)c(F)c2)C1 (stereo not drawn)	23.5% (active)
Cc1cccc(-n2c(C)cc(/C=N/NC(N)=S)c2C)c1	9.86%
O=C(NCc1csc(-c2cccs2)n1)C1CC1	49.8% (active)
Cc1ccc2nc(-c3ccc(NC(=O)c4cccnc4)cc3)oc2c1	49.6% (active)
Cc1ccc(CNC(=O)[C@@H](NC(=O)Cc2ccccc2)C(C)C)cc1	3.51%
CCN1CCN(c2sc(S(C)(=O)=O)nc2S(=O)(=O)c2ccc(Cl)cc2)CC1	13.5%
O=C(O)Cc1ccc(NCc2ccccc2Cl)cc1	23.5%
O=[N+]([O-])c1ccc(N=Cc2c(O)ccc3ccccc23)cc1	-1.91%
O=C(Nc1ccc(O)cc1)c1ccc(NC(=O)c2ccco2)cc1	31.9% (active)
CC1(C)CC(=O)CC2(C1)NCC(c1ccccc1Cl)c1c2[nH]c2ccccc12 (stereo not drawn)	2.51%
C[C@@H](NC(=O)OC(C)(C)C)c1nnc(S(=O)(=O)Cc2ccccc2)o1	15.5% (active)
CC1CN(S(=O)(=O)c2cccc(C(F)(F)F)c2)CN1C(=O)N1CCOCC1 (stereo not drawn)	-5.77%

Structure (SMILES)	max response
O=C(O)/C=C\C(=O)Nc1ccc(OCc2ccccc2)cc1	21.5%
O=C(NCCCN1CCOCC1)c1cc(-c2ccccc2F)no1	28% (active)
Cc1ccc(C)c(N2CCN(C(=O)CCc3nc4ccccc4[nH]3)CC2)c1	-4.18%
COc1ccccc1-c1cc(C(=O)NCCCn2ccnc2)no1	-1.18%
CC(C)C[C@H](NC(=O)N1CCn2c1nc1ccccc12)C(=O)NC1CC1	-12.6%
NC(=O)C1CCN(C(=O)COc2cccc3cccnc23)CC1	-4.62%
O=S(=O)(c1ccc(Br)cc1)n1ccc2ccccc21	-2.94%
CCC(C(=O)Nc1ccc(C(C)C)cc1)c1ccccc1 (stereo not drawn)	-1.28%
CC(C)(C)c1ccc(OC2=CS(=O)(=O)c3ccccc32)cc1	81.1% (active)
CCN(CC)S(=O)(=O)c1ccc(Cl)c(C(=O)NC(C)C(c2cccs2)N2CCCC2)c1 (stereo not drawn)	3.13%
CCCS(=O)(=O)Nc1ccc(-c2cn3c(n2)SCC3)cc1	1.28%
COc1ccccc1C(=O)N1CCNC(=O)C1CC(=O)Nc1ccc(Cl)cc1 (stereo not drawn)	-1.23%
CSc1ccccc1NC(=O)CN(C)CC(=O)Nc1ccc(Cl)cc1[N+](=O)[O-]	7.28%
COc1ccc(C(CNC(=O)COc2ccccc2OC)N2CCCCC2)cc1 (stereo not drawn)	-6.3%
COc1ccc(C(CNC(=O)COc2ccc([N+](=O)[O-])cc2)N2CCCCC2)cc1 (stereo not drawn)	-2.15%
COc1ccc(C(=O)COC(=O)COc2ccc(C)c(C)c2)cc1	-1.99%
Cc1ccc(NC(=O)CCC(=O)c2ccc(Br)cc2)cc1	-1.06%
CCc1ccccc1OCC(=O)Nc1ccc2c(c1)OCCO2	35.2% (active)
COC(=O)c1ccc(CSc2nnc(N)s2)o1	12.5% (active)
Nc1nonc1-n1nnc(C(=O)N/N=C/c2ccc(Cl)cc2)c1-c1ccc2c(c1)OCO2	-1.92%
Cc1cc(NC(=O)CCC(=O)N(CC(=O)NCC2CCCO2)c2ccccc2)no1 (stereo not drawn)	-1.66%
